Activity calls are given as the source filed them. The rule behind the calls is not given here.

11 molecules from PubChem BioAssay AID504379 (National Center for Advancing Translational Sciences (NCATS), 2011) can be followed below.

Sequence of Thyrotropin receptor (Homo sapiens) (P16473 whole entry, looked up): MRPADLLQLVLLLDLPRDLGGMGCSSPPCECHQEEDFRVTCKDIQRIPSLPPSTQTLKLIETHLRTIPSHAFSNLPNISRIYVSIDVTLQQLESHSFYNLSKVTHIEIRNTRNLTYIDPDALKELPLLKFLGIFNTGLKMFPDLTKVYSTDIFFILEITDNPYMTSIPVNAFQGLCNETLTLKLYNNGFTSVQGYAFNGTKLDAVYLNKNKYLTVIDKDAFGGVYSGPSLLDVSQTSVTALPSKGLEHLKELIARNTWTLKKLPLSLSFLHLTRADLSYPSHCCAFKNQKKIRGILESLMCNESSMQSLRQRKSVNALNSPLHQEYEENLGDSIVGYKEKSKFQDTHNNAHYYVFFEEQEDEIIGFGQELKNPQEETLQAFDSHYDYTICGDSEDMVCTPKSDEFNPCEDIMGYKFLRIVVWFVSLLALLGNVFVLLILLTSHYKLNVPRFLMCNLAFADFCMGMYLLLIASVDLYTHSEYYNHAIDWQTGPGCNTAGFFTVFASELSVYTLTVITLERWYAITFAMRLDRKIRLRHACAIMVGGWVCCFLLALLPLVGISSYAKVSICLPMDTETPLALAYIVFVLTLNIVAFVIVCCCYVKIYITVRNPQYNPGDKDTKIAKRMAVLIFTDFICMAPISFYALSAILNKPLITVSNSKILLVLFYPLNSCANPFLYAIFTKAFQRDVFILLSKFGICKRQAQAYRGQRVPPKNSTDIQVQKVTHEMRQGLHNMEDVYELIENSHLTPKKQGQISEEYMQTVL

For the test, the target named is Thyrotropin receptor (Homo sapiens) (UniProt P16473). Kind of test: Concentration-response assay for inverse agonists of the thyroid stimulating hormone receptor: ELISA activity detection. As to conditions: HEK293-TSHR basal cAMP, ELISA chemiluminescence, 1 h. The text has this:
TSH is an alpha/beta heterodimeric glycoprotein hormone secreted from the anterior pituitary gland which belongs to the glycoprotein hormone family. The actions of TSH are mediated by a seven-transmembrane receptor, which upon TSH binding couples preferentially to the G-alpha (s) protein (Gs), resulting in activation of adenylate cyclase and increase in cyclic adenosine 3', 5' monophosphate (cAMP). The TSH receptor (THSR) is mainly expressed in thyroid follicular cells and regulates their growth and function. This cell based assay was conducted on a TSHR transfected HEK 293 cell line, measuring cAMP stimulation using antibody-based Homogeneous Time Resolved Fluorescence (HTRF). Our goal is to identify small molecules that will inhibit (antagonize) the thyroid-stimulating hormone receptor (TSHR), a member of the 7 transmembrane-spanning receptor (7TMR) family of cell surface receptors. TSHR-mediated hyperthyroidism is important in thyroid pathology. The development of small molecule antagonists of TSHR may lead to therapeutic approaches for TSHR-mediated hyperthyroidism caused by constitutively activating mutations or stimulating auto-antibodies associated with Graves' disease. Graves' disease is the leading cause of hyperthyroidism and is caused by autoantibodies that stimulate TSHR (TsAbs) causing thyroid growth and unregulated overproduction of thyroid hormones and existing treatments have liabilities (agranulocytosis). In addition, TSHRs are known to be expressed in multiple extrathyroidal tissues including bone, brain, kidney, testis, fat and cells of the immune system but the role of the TSHR in these tissues is not clear. Therefore, TSHR antagonists/inverse agonists could be used as probes of extrathyroidal TSHR function. Finally, TSHR inverse agonists, which are a subclass of antagonists that inhibit agonist-independent (or basal or constitutive) TSHR signaling, could be used to inhibit TSH-independent signaling in patients with recurrent or metastatic thyroid cancer who are receiving thyroid hormone to suppress TSH. A confirmatory assay of TSHR inverse agonists was conducted on a HEK 293 cell line stably expressing the TSHR, using an ELISA based cAMP competition assay using cAMP-Screen Direct System (Applied Biosystems, Foster City, CA) to measure cAMP stimulation.
Transiently transfected HEK-EM 293 cells or cells stably expressing TSHRs were seeded into 96-well plates at a density of 7 x10^4 cells per well in DMEM containing 10% FBS. Cells were cultured for 24 h before incubation for 20 min in HBSS/10 mM HEPES (pH 7.4). To determine basal cAMP production, cells were incubated for 1 h at 37 C in a humidified incubator in HBSS/HEPES containing 1mM IBMX (Sigma Chemical Co., St. Louis, MO) in the presence or absence of compound. The levels of cAMP in cells incubated in HBSS/HEPES without IBMX were subtracted in all experiments. After aspiration of the incubation medium, cells were lysed using lysis buffer of the cAMP-Screen Direct system (Applied Biosystems, Foster City, CA). The cAMP content of the cell lysate was determined using the method described in the manufacturer's protocol. The chemiluminescence signal was measured in a VICTOR3 V 1420 multilabel counter (PerkinElmer, Norwalk, CT). The potency (IC50) of the ligands were obtained from dose-response curves by data analysis with GraphPad Prism 4 for Windows.
Regarding `COc1ccc(C2Nc3cccc(O)c3C(=O)N2Cc2ccco2)cc1COc1c(C)cc(NC(C)=O)cc1C` (stereo unspecified), the molecule was called inactive.
By IC50 is commonly meant the concentration that inhibits the measured activity by half. As for `Cc1cccc(C)c1OCc1cccc(C2Nc3ccccc3C(=O)N2Cc2ccco2)c1` (stereo unspecified), the half-maximal inhibitory concentration (IC50) is 5 µM (active).
Take `COc1ccc(C2Nc3ccccc3C(=O)N2Cc2cccnc2)cc1COc1c(C)cccc1C` (stereo unspecified): the IC50 is 7 µM (active).
For `COc1ccc(C2Nc3ccccc3C(=O)N2Cc2ccco2)cc1COc1c(C)cc(NC(C)=O)cc1C` (stereo unspecified), the IC50 is 6 µM (active).
Take `CCc1cccc(CC)c1OCc1cc(C2Nc3ccccc3C(=O)N2Cc2ccco2)ccc1OC` (stereo unspecified): the IC50 is 11 µM (active).
In the case of `COc1ccc(C2Nc3ccccc3C(=O)N2Cc2ccccc2)cc1COc1c(C)cccc1C` (stereo unspecified), the molecule was classed as inactive.
Same read-out and setting: with `COc1ccc(C2Nc3ccccc3C(=O)N2Cc2ccco2)cc1CSc1c(C)cccc1C` (stereo unspecified) the entry was “inactive”.
On the same count and under the same terms, in the case of `COc1ccc(C2Nc3ccccc3C(=O)N2Cc2ccco2)cc1COc1ccccc1C` (stereo unspecified) it was “inactive”; in that of `COc1ccc(C2Nc3ccccc3C(=O)N2Cc2ccc(C)o2)cc1COc1c(C)cccc1C` (stereo unspecified), “inactive”.
On to `COc1ccc(C2Nc3ccccc3C(=O)N2Cc2ccccn2)cc1COc1c(C)cccc1C` (stereo unspecified), for which the result was inactive.
Regarding `COc1ccc(C2Nc3ccccc3C(=O)N2Cc2cccs2)cc1COc1c(C)cccc1C` (stereo unspecified), the molecule was called inactive.
